Data from PubChem BioAssay AID651958 (The Scripps Research Institute Molecular Screening Center, 2012).
Hit rate of the full screen: of about 370,000 compounds, about 2,000 (0.54%) were called active. The sample holds actives, similar compounds and a random draw of the others, so the mix is not that of the screen. Unmarked numbers belong to inactive results. Rule as the data show it: active = inhibition above about 30%; inactive = the rest.

system: Crimean-Congo hemorrhagic fever virus L polyprotein viral ovarian tumor (vOTU) protease domain; experiment: CCHFV vOTU protease inhibitors, primary screen, biochemical, Pep-AMC substrate, fluorescence (AID 651958); conditions: at 11.5 µM, stronger effect = higher value; also: 0% = vehicle wells with enzyme and 100% = no enzyme wells

Row | Structure (SMILES) | inhibition
1 | Cc1ccc2[nH]c(=O)c(CC=C(Cl)Cl)c(C)c2c1 | 3.16%
2 | Cc1ccc(S(=O)(=O)N2CCOCC2)cc1C(=O)NC(=S)N(Cc1ccccc1)C(C)C | -6.59%
3 | CCCC(=O)NC(=S)Nc1ccc(CN2CCOCC2)cc1 | 9.86%
4 | O=C(Nc1cccc(S(=O)(=O)N2CCCCC2)c1)c1cncc(Br)c1 | 17.5%
5 | O=C(c1ccc(N2CCCC2=O)cc1)N1CCN(c2ccc(C(F)(F)F)cc2[N+](=O)[O-])CC1 | 3.99%
6 | Oc1ccc(CNc2ccccc2O)cc1 | 37% (active)
7 | Cc1ccc(S(=O)(=O)N2CCN(C(=O)c3cccs3)CC2)cc1 | -14.5%
8 | CC(NC(=O)CN1CCN(Cc2ccc(Cl)cc2)C1=O)c1ccc2c(c1)OCCO2 (configuration not stated) | 11.5%
9 | CC(C)[C@H](NC(=O)N1c2ccccc2NC(=O)[C@@H]1C(C)C)C(=O)N[C@H](C(=O)O)c1ccccc1 | -2.64%
10 | COc1cc(OC)cc(C(=O)NCCN2CCC3(CC2)C(=O)NCN3c2ccccc2)c1 | -10.2%
11 | O=C(Nc1cc(S(=O)(=O)N2CCOCC2)ccc1N1CCOCC1)c1c(F)cccc1Cl | 8.3%
12 | Cc1ccccc1CN1CCN(C(=O)c2cccc(F)c2)CC1 | 6.94%
13 | COc1cc(C(=O)OCC(=O)NC23CC4CC(CC(C4)C2)C3)cc(OC)c1OC | 12.9%
14 | Cc1nc2ccccc2c(=O)n1-c1ccc(F)c(NC(=O)c2cccs2)c1 | -0.94%
15 | O=C1C2C3C=CC(C4CC34)C2C(=O)N1/N=C/c1ccc(-c2ccccc2[N+](=O)[O-])o1 (configuration not stated) | 13.7%
16 | CN1CCN(S(=O)(=O)c2cccc(C(=O)Nc3sccc3C#N)c2)CC1 | -2.97%
17 | O=C(OCC(=O)c1cccs1)c1ccc([N+](=O)[O-])o1 | 31.4% (active)
18 | Cc1ccnc(NS(=O)(=O)c2ccc(NC(=O)c3oc4ccccc4c3C)cc2)n1 | 29.9% (active)
19 | O=S(=O)(c1ccc(Sc2nnc3ccccn23)nc1)N1CCOCC1 | -14.3%
20 | Cc1cc(C)cc(NC(=S)NCCc2c[nH]c3ccccc23)c1 | 30.6% (active)
21 | CCc1ccc2c(c1)C1(NN=C(c3ccccc3)S1)C(=O)N2 (configuration not stated) | 1.82%
22 | O=C(COC(=O)c1ccc([N+](=O)[O-])o1)NC12CC3CC(CC(C3)C1)C2 | 13.9%
23 | Cc1cccc(OP(=O)(Oc2cccc(C)c2)OC(c2ccccc2)C(F)(F)F)c1 (configuration not stated) | 2.83%
24 | CC(C)c1ccc(O)c(CN2CCN(c3ccccc3)CC2)c1 | -12.4%

Row | Structure (SMILES) | inhibition
25 | Cc1cccc(C)c1NC(=O)CNC(=O)c1c(C)nn(-c2ccccc2)c1C | 33% (active)
26 | COc1c(Br)cc2c(C)c(C(=O)N3CCOCC3)oc2c1Br | -3.21%
27 | CCN(N=Nc1nonc1OC)c1nonc1OC | -2.47%
28 | Oc1c(CN2CCN(c3ccc(F)cc3)CC2)cc(Cl)c2cccnc12 | 31.6% (active)
29 | COC(=O)C1=C(Nc2ccc(C)cc2)C=C(C)C(C(=O)OC)C1c1ccc(F)cc1 (configuration not stated) | 15.8%
30 | CN1[C@H](Cc2ccccc2)COc2cccc(N3CCSCC3)c2S1(=O)=O | -7.16%
31 | COc1cccc(NC(=O)C2C(c3ccccc3)C2(Cl)Cl)c1 (configuration not stated) | -4.86%
32 | COc1ccccc1C1CC(=O)n2c(nc(-c3ccccc3)c2-c2ccccc2)S1 (configuration not stated) | -11.5%
33 | CCCNC(=O)C1(C)CCN(C(=O)c2cc(F)ccc2C)C1 (configuration not stated) | 6.2%
34 | O=C(COC(=O)/C=C/c1ccc(S(=O)(=O)N2CCCCCC2)cc1)NCc1ccccc1Cl | -8.91%
35 | CC(C)(C)NC(=O)C(c1ccco1)N(Cc1ccc2c(c1)OCO2)C(=O)Cn1nnc2ccccc21 (configuration not stated) | 5.93%
36 | CC(C)(C)OC(=O)NCCCCCNC(=O)c1[nH]cnc1C(=O)Nc1nccs1 | 0.59%
37 | O=C(CNC(c1ccccc1)c1ccccc1)Nc1ccc(F)cc1 | -6.64%
38 | CCCCC[C@@H]1C=C(C(=O)O)[C@H](c2ccc(C#N)cc2)N1S(=O)(=O)c1ccc(C)cc1 | 16.8%
39 | O=C(Nc1cccc2c1CCCC2)C1CCN(C(=O)NC2CCCCC2)CC1 | -8.92%
40 | COC(=O)C[C@H]1C[C@@H]2c3cc(NC(=O)Nc4ccccc4)ccc3O[C@@H]2[C@@H](CO)O1 | -2.2%
41 | CC(C)[C@@H](C(=O)O)N(Cc1cccc(CN([C@H](C(=O)O)C(C)C)S(C)(=O)=O)c1)S(C)(=O)=O | 1.18%
42 | CCCS(=O)(=O)NC(=O)C1(C)CCCN(C(=O)c2cccs2)C1 (configuration not stated) | 4.76%
43 | CCCCCCCCNS(=O)(=O)/C=C/c1cc(C)ccc1CNC(=O)OC(C)(C)C | 29.5%
44 | CCN(CC)C(=O)C1=C(C)N(Cc2ccc(C(C)(C)C)cc2)C(=O)C(CC(=O)NCc2cccc3ccccc23)C1 (configuration not stated) | 31.8% (active)
45 | O=C(NCc1ccc(F)cc1)c1cc(C2CCCCN2C(=O)C2CCCCC2)on1 (configuration not stated) | 33.5% (active)
46 | Cc1ccc(-c2nnc(SCC(=O)Nc3ccc(Oc4ccccc4)cc3)n2Cc2ccco2)cc1 | 6.1%
47 | CCn1c(O)c(N=NC2=NC(=O)CS2)c2cc(C)ccc21 | 10.8%
